In PubChem BioAssay AID1259311 (ICCB-Longwood Screening Facility, Harvard Medical School, 2017) one finds inhibition data, which are given here for 85 molecules.

Molecules are shown by their SMILES. “And” between values parts separate entries of the source, which are not always exact repeats. Identical values can stand only once. Among all 330,000 compounds or so, about 1,100 (0.33%) were called active. Rule as the data show it: active = inhibition above about 85%; inactive = the rest. Many of the other results were omitted from the sample, so actives are more common in it than they were.

In general, inhibition refers to the change of the read-out against control, counted positive when it falls.

The assay in a line: growth inhibition of S. aureus RN4220, primary screen, OD600 (AID 1259311).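 Also: plate controls were untreated cells for no effect and reference antibiotic for full effect.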 To be noted: OD600, 16 h, active compounds read high.
Consider `COC(=O)C1(C)NC(c2ccc(C)cc2)C2C(=O)N(c3ccc(F)cc3)C(=O)C21` (stereo not given), for which the inhibition was -0.392% (inactive).

Turning to `O=C(CC(=O)NN=Cc1ccc(Cl)cc1Cl)NCc1ccccc1`, the inhibition was 3.6% (inactive).

For the molecule `N#CC1=C(SCc2ccc(C#N)cc2)N=C(N)C(c2nc(-c3ccccc3)cs2)C12CCCCC2` (stereo not given), the inhibition is 98.3% (active).

Regarding `Cc1cccc(-n2c(C)cc(C=NO)c2C)c1`, the inhibition was -4.73% (inactive).

Regarding `CCN1CC2C3C(=O)N(C)C(=O)C3[C@](Cc3ccccc3)(C1=O)N2C(=O)c1ccccc1` (stereo not given in full), the inhibition was 1.95% (inactive).

On to `O=C(NN=Cc1ccccc1)c1ccc(CN2C(=O)c3cccc4cccc2c34)cc1`, for which the inhibition is 0.745% (inactive).

For `Cc1ccc(OCC(=O)NNC(=S)NCc2ccccc2)cc1`, the inhibition is 3.38% (inactive).

For `NC(COc1cc(Cl)cc(Cl)c1)=NO`, the inhibition was 1.6% (inactive).

Regarding `COc1ccc(C=NN=Cc2ccc(OC)c(OC)c2)cc1OC`, the inhibition was -1.08% (inactive).

Regarding `Cc1nnc(SCC(=O)NC2CCCC2)s1`, the inhibition is -0.203% (inactive).

On to `Oc1ccc(Br)cc1C=Nn1c(COc2ccccc2)n[nH]c1=S`, for which the inhibition is 5.82% (inactive).

For `COc1ccccc1C=NNC(=O)CO`, the inhibition is 5.18% (inactive).

With `COc1cc(NS(=O)(=O)c2ccc(NC(=O)c3ccc([N+](=O)[O-])cc3)cc2)ncn1`, the inhibition is 2.54% (inactive).

`CCn1c(/C=C/c2ccc([N+](=O)[O-])o2)nc2ccccc2c1=O`: the inhibition was 11.2% (inactive).

For `Cc1cc(C(=O)NN=Cc2cc(Cl)cc([N+](=O)[O-])c2O)n[nH]1`, the inhibition was 7.38% (inactive).

Take `C[C@]12CCC(O)CC1CCC1C2CC[C@]2(C)C(O)CCC12` (stereo not given in full): the inhibition is 7.5% (inactive).

In the case of `O=C(Cc1ccccc1)NNC1CC(=O)N(c2ccc(Br)cc2)C1=O` (stereo not given), the inhibition was 4.24% (inactive).

Turning to `Cc1cc(NC(=O)COc2ccc([N+](=O)[O-])cc2)no1`, the inhibition was -0.977% (inactive).

As for `CC(C)(C)NC(=O)C=NO`, the inhibition was 6.33% (inactive).

Regarding `CCCCC1CC1C(NC(=O)c1ccco1)c1ccccc1C(F)(F)F` (stereo not given), the inhibition is 6.05% (inactive).

On to `CCc1ccc(NC(=O)c2ccc(Cn3cc([N+](=O)[O-])cn3)cc2)cc1`, for which the inhibition was 18.3% (inactive).

On to `O=C(CN1C(=O)C(=Cc2ccc(C(F)(F)F)cc2)Sc2ccccc21)NCc1ccco1`, for which the inhibition was 2.46% (inactive).

Regarding `CCCCNC(=O)CC1S/C(=N/N=Cc2ccc(OC)cc2)NC1=O` (stereo not given), the inhibition was 10.5% (inactive).

For the molecule `COc1ccc2c(c1)OC(O)(C(F)(F)C(F)F)CC2=O` (stereo not given), the inhibition was 99.2% (active).

With `CNC(=O)C(=NO)c1ccccc1`, the inhibition is 0.94% (inactive).

As to `C=C[C@]1(C)CC(OC(=O)CSCCN(CC)CC)[C@]2(C)C(C)CC[C@]3(CCC(=O)C32)C(C)C1O` (stereo not given in full), the inhibition is 101% (active).

`CC1=NOC(=O)C1=Cc1ccc(-c2ccc(Cl)c(C(=O)O)c2)o1`: the inhibition was 3.22% (inactive).

On to `CCCCC1CC1C(NC(=O)c1ccccc1)c1ccccc1C(F)(F)F` (stereo not given), for which the inhibition is 9.97% (inactive).

In the case of `O=C(Nc1ccc2ccccc2c1)Nc1ccc2snnc2c1`, the inhibition was 106% (active).

As to `NC(=NOC(=O)C(c1ccccc1)c1ccccc1)c1ccccn1`, the inhibition was 1.37% (inactive).

As for `FC(F)(F)c1cccc(NC(=S)Nc2cccc(Cl)c2)c1`, the inhibition was 100% (active).

As for `Cc1nnc(SCc2cc(=O)[nH]c(N3CCN(Cc4ccccc4)CC3)n2)s1`, the inhibition is 1.62% (inactive).

Turning to `Cc1ccc(NC(=O)CN2C(=O)SC(=Cc3cccn3-c3cccc(C(=O)O)c3)C2=O)cc1C`, the inhibition was 8.73% (inactive).

As to `Cc1ccc(N2C(=O)N3C(c4ccc(Br)cc4)C4C(=O)N(C(C)(C)C)C(=O)C4[C@]3(C)C2=O)cc1` (stereo not given in full), the inhibition was 5.35% (inactive).

Turning to `COc1ccc(CNC(=O)CCN2C(=O)c3ccccc3C2=O)cc1`, the inhibition is 0.137% (inactive).

In the case of `CC(NC(=O)c1nc[nH]c1C(=O)N(C)Cc1ccccc1)C(=O)OC(C)(C)C` (stereo not given), the inhibition was 2.94% (inactive).

With `O=S(=O)(NN=Cc1cccc(F)c1)c1ccccc1`, the inhibition is 29.9% (inactive).

As to `Cc1cccc(NC(=S)Nc2ccc(Cl)c(Cl)c2)c1`, the inhibition was 98.8% (active).

Turning to `Cc1cccc(NC(=NS(=O)(=O)c2ccccc2)c2ccccc2)n1`, the inhibition was -0.262% (inactive).

Turning to `Cc1ccc(OCC(=O)NN=Cc2cc([N+](=O)[O-])ccc2N2CCCCC2)cc1`, the inhibition was 15.8% (inactive).

Regarding `CN(C)C=Nc1sc2c(c1C#N)CC(C)(C)NC2(C)C`, the inhibition was 2.77% (inactive).

As to `O=C(Nc1ccccc1C(=O)Nc1ccncc1)c1ccc([N+](=O)[O-])cc1`, the inhibition was 3.63% (inactive).

Turning to `O=C(NN=Cc1c[nH]c2ccccc12)c1ccc(O)c(O)c1`, the inhibition was -0.918% (inactive).

As for `COc1ccc(C(=O)NN=Cc2ccc(OC(=O)c3cccc4ccccc34)c([N+](=O)[O-])c2)cc1`, the inhibition is 95.4% (active).

Take `Cc1cc(C)cc(C(=O)NC2C(=O)N3C(C(=O)O)=C(CSc4nnc(C)s4)CSC23)c1` (stereo not given): the inhibition is 99.5% (active).

As to `CCc1ccc(C=NNc2nn[nH]n2)cc1`, the inhibition is 0.812% (inactive).

As to `CCCCCCCCCCCCn1ccc(=N)cc1`, the inhibition was 101% (active).

With `COc1cccc(NC(=S)N(Cc2ccc(C)cc2)Cc2ccccn2)c1`, the inhibition was 2.66% (inactive).

For the molecule `CCC(C)N1CCC2(CC1)N=c1c(c3c4c5c(C)c(O)c3c(O)c1=NC(=O)C(C)=CC=CC(C)C(O)C(C)C(O)C(C)C(OC(C)=O)C(C)C(OC)C=CO[C@@](C)(O5)C4=O)N2` (stereo not given in full), the inhibition is 99.7% (active).

In the case of `Cc1cc(C(=O)CCl)c(C)n1CC1COc2ccccc2O1` (stereo not given), the inhibition is 93.5% (active).

Turning to `O=C(NC(C(=O)NN=Cc1ccccn1)c1n[nH]c(=O)c2ccccc12)c1ccccc1` (stereo not given), the inhibition was 0.248% (inactive).

Consider `N#CC1=C(SCc2ccccc2)NC(=O)C(C#N)C12CCCC2` (stereo not given), for which the inhibition was 13.6% (inactive).

Consider `CC(C)(C)C1C=C(C(=O)N2CCN(Cc3ccccc3)CC2)OC(OCc2ccc(CO)cc2)C1` (stereo not given), for which the inhibition was 8.07% (inactive) and 4.07% (inactive).

As for `COCCNC(=O)C1CCCN1S(=O)(=O)c1cccc2cccnc12` (stereo not given), the inhibition was 6.77% (inactive).

As for `COc1ccc(CC(O)=C(C#N)c2nc3ccccc3[nH]2)cc1OC`, the inhibition was -2.45% (inactive).

Take `Cc1c(NC(=O)C(=O)C=C(O)c2ccccc2)c(=O)n(-c2ccccc2)n1C`: the inhibition was -0.817% (inactive).

For `COC(=O)NN=C(C)c1ccc(Br)cc1`, the inhibition is 0.736% (inactive).

Turning to `COc1ccc(C(=O)/C=C/c2cccnc2)c(OC)c1`, the inhibition was 2.36% (inactive).

For `C#Cc1ccc(C2C=C(C(=O)N3CCOCC3)OC(OCC)C2CCCO)cc1` (stereo not given), the inhibition was 2.8% (inactive) and 5.16% (inactive).

Consider `CON=Cc1ccc(N2CCOCC2)c([N+](=O)[O-])c1`, for which the inhibition is 6.02% (inactive).

In the case of `CCN1CC2C3C(=O)N(Cc4ccccc4)C(=O)C3[C@](C)(C1=O)N2C(=O)c1ccc(C)cc1` (stereo not given in full), the inhibition was 3.51% (inactive).

`CCCCCn1c(=O)c(C(=O)NCc2ccccc2)c(O)c2ccccc21`: the inhibition was -1.56% (inactive).

With `CCOc1ccc(Br)cc1C(=O)NN=Cc1c[nH]c2ccccc12`, the inhibition was -6.23% (inactive).

As to `CCOC(=O)C1(CCOc2ccccc2)CCN(Cc2ccc(C#CCCO)cc2)CC1`, the inhibition is 5.24% (inactive).

As to `O=C(Cc1ncc(C(F)(F)F)cc1Cl)Nc1cccc(Br)c1`, the inhibition was -2.16% (inactive).

Take `N#Cc1ccc(CSc2ncccn2)cc1`: the inhibition is 3.27% (inactive).

Take `COc1ccccc1NC(=S)N1CCN(c2ccc(F)cc2)CC1`: the inhibition was 3.36% (inactive).

Consider `Cc1c(CCOC(=O)c2cc([N+](=O)[O-])ccc2Cl)sc[n+]1CCCCS(=O)(=O)[O-]`, for which the inhibition was -3.66% (inactive).

Take `Nc1nonc1-n1nnc(C(=O)NN=Cc2ccncc2)c1CN1CCCCC1`: the inhibition is 1.52% (inactive).

For the molecule `CC(NC(=O)c1nc[nH]c1C(=O)NCCCCCNC(=O)OC(C)(C)C)c1ccccc1` (stereo not given), the inhibition is 8.53% (inactive) and 1.7% (inactive).

As for `COc1ccc(C=Nn2nnnc2N)c(OC)c1`, the inhibition is 2.12% (inactive).

For the molecule `CCOC(=O)C1=C(c2ccc(OC)cc2)C(=O)c2ccccc2C1=O`, the inhibition was 96.9% (active).

With `COc1ccc(CCNC(=O)C(Sc2ccccn2)c2ccccc2)cc1OC` (stereo not given), the inhibition is 4.13% (inactive).

Take `COC(=O)C1=C(c2ccc(C(C)=O)cc2)CC2CCC1N2C(=O)NCc1ccc(F)cc1` (stereo not given): the inhibition was 1.41% (inactive).

With `CCc1ccc2c(c1)C1(NN=C(c3ccccc3)S1)C(=O)N2` (stereo not given), the inhibition was 92.6% (active).

`CC(N)=C(C#N)C(=O)CSc1ccccc1F`: the inhibition is 5.44% (inactive).

For `CC(C)(C)OC(=O)C1=C(CO)CS[C@@H]2[C@H](NC(=O)Cc3ccccc3)C(=O)N12`, the inhibition was 99.2% (active).

Turning to `COC(=O)[C@]1(C)NC(c2ccc(-c3cccc(Cl)c3)c(OC)c2)C2C(=O)N(C)C(=O)C21` (stereo not given in full), the inhibition was 4.06% (inactive).

As for `CC(Oc1ccc2ccccc2c1)C(=O)NNC(=S)NC(=O)c1ccco1` (stereo not given), the inhibition was 92.3% (active).

As for `Cn1cc(Cl)c(C(=O)NNC(=S)Nc2cccc(Cl)c2)n1`, the inhibition was 4.73% (inactive).

Consider `COc1cccc(C=NNC(=O)CNC(=O)C2COc3ccccc3O2)c1O` (stereo not given), for which the inhibition is 2.29% (inactive).

Turning to `N#CC(=NNc1ccc(Cl)cc1)C(=O)c1ccccc1`, the inhibition was 100% (active).

On to `COC(=O)[C@]1(CC(C)C)NC(c2ccc(-c3ccc(F)cc3)c(OC)c2)C2C(=O)N(C)C(=O)C21` (stereo not given in full), for which the inhibition was -2.27% (inactive).

Turning to `CCCn1c(=O)c(-c2ccccc2)c(O)c2ccccc21`, the inhibition was 4.44% (inactive).

As for `S=c1[nH]nc(C2CCCCC2)n1N=C/C=C/c1ccccc1`, the inhibition was 3.47% (inactive).
